Results on 37 sequences are retold here after article PMC5700166.

For assay [1], the target named is T1, GST-Nv-NF-kB (Ser allele) (Nematostella vectensis, UniProt A7UNT2 2-411).
T1 sequence: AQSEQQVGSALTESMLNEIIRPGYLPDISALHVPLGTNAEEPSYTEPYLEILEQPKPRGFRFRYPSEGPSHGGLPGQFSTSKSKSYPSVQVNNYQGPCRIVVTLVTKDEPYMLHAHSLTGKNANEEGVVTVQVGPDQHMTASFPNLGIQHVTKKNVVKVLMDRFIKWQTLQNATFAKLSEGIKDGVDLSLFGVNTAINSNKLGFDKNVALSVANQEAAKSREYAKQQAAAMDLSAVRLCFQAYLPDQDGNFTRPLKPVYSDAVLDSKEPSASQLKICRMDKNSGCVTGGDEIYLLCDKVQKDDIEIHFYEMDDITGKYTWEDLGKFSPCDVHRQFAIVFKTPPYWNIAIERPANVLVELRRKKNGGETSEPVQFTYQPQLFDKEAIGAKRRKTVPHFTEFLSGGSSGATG
In words: protein-binding microarray (PBM); PBM: ~300 nM protein, 6 mM HEPES pH 7.8, 80 mM KCl, 0.5 mM EDTA, 0.5 mM EGTA, 6% glycerol, 35 ng/ul poly-dIdC, 1% milk, 1 h, room temperature; Ap Aiptasia and Nv Nematostella (sea anemones) / Co Capsaspora / Aq Amphimedon (sponge) / Dm Drosophila / Hu human; RHD is the Rel homology domain; high values mean tight binding. Conditions: dsDNA, one strand shown.

Assay [2] addresses GST-Hu-p50 (Homo sapiens, UniProt P19838 7-356). Described as above. Conditions: dsDNA, one strand shown.

GST-Hu-p50, sequence (P19838 7-356): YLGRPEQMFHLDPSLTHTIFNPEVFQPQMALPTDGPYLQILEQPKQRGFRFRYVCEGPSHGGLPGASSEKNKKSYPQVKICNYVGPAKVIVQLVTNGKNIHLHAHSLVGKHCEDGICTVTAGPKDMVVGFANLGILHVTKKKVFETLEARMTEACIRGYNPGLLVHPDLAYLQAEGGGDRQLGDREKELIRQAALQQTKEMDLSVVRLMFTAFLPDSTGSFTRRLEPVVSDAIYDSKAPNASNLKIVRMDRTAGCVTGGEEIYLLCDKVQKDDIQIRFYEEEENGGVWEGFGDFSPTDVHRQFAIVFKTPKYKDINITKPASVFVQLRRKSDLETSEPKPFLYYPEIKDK

Regarding “CCGATTAACATCACAAAAATCCCTGATGTTAATCGGGTCTTGATTCGCTTGACGCTGCTG”, the binding signal was 5.52 z-score in assay [1] and 5.26 z-score in assay [2].

With “CCGATTAACATCAGGGGCAACCCTGATGTTAATCGGGTCTTGATTCGCTTGACGCTGCTG”, the binding signal came out at 1.9 z-score in assay [1] and 3.13 z-score in assay [2].

As for “CCGATTAACATCACACCCCCCCCTGATGTTAATCGGGTCTTGATTCGCTTGACGCTGCTG”, the binding signal in assay [1] worked out at 3.66 z-score; in assay [2] it was 3.76 z-score.

In the case of “CCGATTAACATCAGGGATTTCCATGATGTTAATCGGGTCTTGATTCGCTTGACGCTGCTG”, the binding signal in assay [1] is 2.71 z-score; in assay [2] it was 3.25 z-score.

On to “CCGATTAACATCAGGGGGTGTACTGATGTTAATCGGGTCTTGATTCGCTTGACGCTGCTG”, for which the binding signal in assay [1] was found to be 3.99 z-score; in assay [2], 4.44 z-score.

For “CCGATTAACATCACGGGAATTTCTGATGTTAATCGGGTCTTGATTCGCTTGACGCTGCTG”, the values for the binding signal in assay [1] and in assay [2] were 6.48 z-score and 4.6 z-score, respectively.

In the case of “CCGATTAACATCAGGGAAAGAACTGATGTTAATCGGGTCTTGATTCGCTTGACGCTGCTG”, the binding signal in assay [1] worked out at 3.33 z-score; in assay [2], 2.37 z-score.

On to “CCGATTAACATCAAGGGTTTTCCTGATGTTAATCGGGTCTTGATTCGCTTGACGCTGCTG”, for which the binding signal stood at 2.41 z-score in assay [1] and 2.92 z-score in assay [2].

For “CCGATTAACATCAGGGGAGGTACTGATGTTAATCGGGTCTTGATTCGCTTGACGCTGCTG”, the binding signal in assay [1] was 4.46 z-score; in assay [2], 3.17 z-score.

Regarding “CCGATTAACATCACTCCCTAAAATGATGTTAATCGGGTCTTGATTCGCTTGACGCTGCTG”, the binding signal in assay [1] is 1.75 z-score; in assay [2], 2.32 z-score.

On to “CCGATTAACATCAGGAAATGCCCTGATGTTAATCGGGTCTTGATTCGCTTGACGCTGCTG”, for which the values for the binding signal in assay [1] and in assay [2] were 1.15 z-score and 2.89 z-score, respectively.

“CCGATTAACATCAGGAAAACCCATGATGTTAATCGGGTCTTGATTCGCTTGACGCTGCTG”: the binding signal in assay [1] was determined as 1.48 z-score; in assay [2], 2.32 z-score.

Consider “CCGATTAACATCAGGAATTTACCTGATGTTAATCGGGTCTTGATTCGCTTGACGCTGCTG”, for which the binding signal came to 4.26 z-score in assay [1] and 3.27 z-score in assay [2].

“CCGATTAACATCAGGGGTTACCCTGATGTTAATCGGGTCTTGATTCGCTTGACGCTGCTG”: the binding signal in assay [1] is 4.21 z-score; in assay [2] it was 3.9 z-score.

Turning to “CCGATTAACATCAGGGAATTCCATGATGTTAATCGGGTCTTGATTCGCTTGACGCTGCTG”, the results for the binding signal in assay [1] and in assay [2] were 5.22 z-score and 4.7 z-score, respectively.

On to “CCGATTAACATCAAACACTCCCCTGATGTTAATCGGGTCTTGATTCGCTTGACGCTGCTG”, for which the binding signal worked out at 4.23 z-score in assay [1] and 3.6 z-score in assay [2].

In the case of “CCGATTAACATCAAGGGGAGTCCTGATGTTAATCGGGTCTTGATTCGCTTGACGCTGCTG”, the binding signal in assay [1] was 4.97 z-score; in assay [2], 4.3 z-score.

Turning to “CCGATTAACATCATTTATCCCGGTGATGTTAATCGGGTCTTGATTCGCTTGACGCTGCTG”, the binding signal in assay [1] was found to be 1.28 z-score; in assay [2], 1.33 z-score.

On to “CCGATTAACATCAGGAATGTACCTGATGTTAATCGGGTCTTGATTCGCTTGACGCTGCTG”, for which the binding signal stood at 3.2 z-score in assay [1] and 2.14 z-score in assay [2].

Consider “CCGATTAACATCAAAAATTTACCTGATGTTAATCGGGTCTTGATTCGCTTGACGCTGCTG”, for which the values for the binding signal in assay [1] and in assay [2] were 6.08 z-score and 3.82 z-score, respectively.

For the sequence “CCGATTAACATCAAATAAATCCCTGATGTTAATCGGGTCTTGATTCGCTTGACGCTGCTG”, the values for the binding signal in assay [1] and in assay [2] were 3.53 z-score and 3.29 z-score, respectively.

Regarding “CCGATTAACATCAATTTGGGAAATGATGTTAATCGGGTCTTGATTCGCTTGACGCTGCTG”, the binding signal came to 2.36 z-score in assay [1] and 1.3 z-score in assay [2].

For the sequence “CCGATTAACATCAGGCAATTCCCTGATGTTAATCGGGTCTTGATTCGCTTGACGCTGCTG”, the binding signal was 3.97 z-score in assay [1] and 3.86 z-score in assay [2].

For “CCGATTAACATCAGGGGGTAATATGATGTTAATCGGGTCTTGATTCGCTTGACGCTGCTG”, the values for the binding signal in assay [1] and in assay [2] were 5.13 z-score and 4.43 z-score, respectively.

For “CCGATTAACATCAGGGGCACCCCTGATGTTAATCGGGTCTTGATTCGCTTGACGCTGCTG”, the binding signal in assay [1] was determined as 2.72 z-score; in assay [2], 3.94 z-score.

In the case of “CCGATTAACATCAATAAATACCCTGATGTTAATCGGGTCTTGATTCGCTTGACGCTGCTG”, the results for the binding signal in assay [1] and in assay [2] were 6.32 z-score and 5.25 z-score, respectively.

Turning to “CCGATTAACATCAACAGGGAAAATGATGTTAATCGGGTCTTGATTCGCTTGACGCTGCTG”, the results for the binding signal in assay [1] and in assay [2] were 5.98 z-score and 3.34 z-score, respectively.

Consider “CCGATTAACATCAGGAGTTACCCTGATGTTAATCGGGTCTTGATTCGCTTGACGCTGCTG”, for which the binding signal is 1.4 z-score in assay [1] and 2.44 z-score in assay [2].

Take “CCGATTAACATCAGCACCCCCCCTGATGTTAATCGGGTCTTGATTCGCTTGACGCTGCTG”: the binding signal in assay [1] came out at 3.4 z-score; in assay [2], 4.3 z-score.

For the sequence “CCGATTAACATCAGGCTATCCCCTGATGTTAATCGGGTCTTGATTCGCTTGACGCTGCTG”, the binding signal was determined as 3.73 z-score in assay [1] and 3.43 z-score in assay [2].

For “CCGATTAACATCAGGGGAAGGGATGATGTTAATCGGGTCTTGATTCGCTTGACGCTGCTG”, the binding signal in assay [1] amounted to 5.77 z-score; in assay [2], 3.4 z-score.

Consider “CCGATTAACATCAGGGGATCCCATGATGTTAATCGGGTCTTGATTCGCTTGACGCTGCTG”, for which the binding signal in assay [1] amounted to 6.24 z-score; in assay [2] it was 4.5 z-score.

On to “CCGATTAACATCAAATTCCCAGCTGATGTTAATCGGGTCTTGATTCGCTTGACGCTGCTG”, for which the binding signal in assay [1] amounted to 3.85 z-score; in assay [2], 2.81 z-score.

“CCGATTAACATCAGGGGTTTACCTGATGTTAATCGGGTCTTGATTCGCTTGACGCTGCTG”: the figures for the binding signal in assay [1] and in assay [2] were 4.43 z-score and 4.94 z-score, respectively.

Turning to “CCGATTAACATCAAACACCCCCCTGATGTTAATCGGGTCTTGATTCGCTTGACGCTGCTG”, the values for the binding signal in assay [1] and in assay [2] were 4.8 z-score and 4.57 z-score, respectively.

Turning to “CCGATTAACATCAGGGAATATTATGATGTTAATCGGGTCTTGATTCGCTTGACGCTGCTG”, the figures for the binding signal in assay [1] and in assay [2] were 5.41 z-score and 3.86 z-score, respectively.

With “CCGATTAACATCAGGAAATCCCATGATGTTAATCGGGTCTTGATTCGCTTGACGCTGCTG”, the binding signal in assay [1] amounted to 1.81 z-score; in assay [2], 3.19 z-score.
